SMILES strings stand for the structures. Out of some 310,000 compounds screened, about 14,000 (4.5%) showed an effect of 50% or more. Effects have a minus sign here. This is one part of a sample in which strong results are shown more often than they occur.
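Further: peak tail current of the secondary pulse compared with the same well before compound.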

In the experiment the target is human ether-à-go-go-related gene (hERG) potassium channel (human, UniProt Q12809). As to the kind of experiment: primary screen, population patch clamp on CHO cells stably expressing hERG; higher = less effect of the substance.
Sequence of human ether-à-go-go-related gene (hERG) potassium channel (Q12809 whole entry, looked up): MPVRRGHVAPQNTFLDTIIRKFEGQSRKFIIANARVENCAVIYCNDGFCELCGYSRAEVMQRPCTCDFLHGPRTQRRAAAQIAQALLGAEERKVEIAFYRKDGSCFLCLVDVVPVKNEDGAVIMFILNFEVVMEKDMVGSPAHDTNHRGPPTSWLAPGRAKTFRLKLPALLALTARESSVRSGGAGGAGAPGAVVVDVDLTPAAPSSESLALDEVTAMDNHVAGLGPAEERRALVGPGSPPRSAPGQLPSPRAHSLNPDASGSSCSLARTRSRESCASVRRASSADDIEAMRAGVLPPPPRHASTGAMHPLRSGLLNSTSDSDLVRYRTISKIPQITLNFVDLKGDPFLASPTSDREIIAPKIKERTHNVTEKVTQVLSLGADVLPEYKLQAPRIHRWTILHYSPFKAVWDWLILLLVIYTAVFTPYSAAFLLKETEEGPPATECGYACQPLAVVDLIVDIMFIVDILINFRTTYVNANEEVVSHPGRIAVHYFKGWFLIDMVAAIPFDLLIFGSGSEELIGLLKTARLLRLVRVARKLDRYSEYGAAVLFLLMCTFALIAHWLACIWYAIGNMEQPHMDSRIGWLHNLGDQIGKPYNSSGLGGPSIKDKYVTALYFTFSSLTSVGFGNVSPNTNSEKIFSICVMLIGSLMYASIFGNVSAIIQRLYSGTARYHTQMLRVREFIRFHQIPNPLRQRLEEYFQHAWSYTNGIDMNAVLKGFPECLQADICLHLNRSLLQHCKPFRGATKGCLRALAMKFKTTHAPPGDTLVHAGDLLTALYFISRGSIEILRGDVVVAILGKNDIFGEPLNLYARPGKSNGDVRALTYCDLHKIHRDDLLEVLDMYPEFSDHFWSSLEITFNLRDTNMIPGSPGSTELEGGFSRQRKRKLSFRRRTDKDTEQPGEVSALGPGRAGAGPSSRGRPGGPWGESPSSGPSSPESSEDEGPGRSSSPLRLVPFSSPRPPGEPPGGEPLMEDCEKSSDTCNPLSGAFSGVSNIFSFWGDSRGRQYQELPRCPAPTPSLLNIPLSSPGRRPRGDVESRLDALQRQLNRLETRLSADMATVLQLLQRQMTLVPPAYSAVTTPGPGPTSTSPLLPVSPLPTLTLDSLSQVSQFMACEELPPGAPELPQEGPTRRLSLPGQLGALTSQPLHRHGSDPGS
On to `O=C(CNCc1ccco1)Nc1cc(S(=O)(=O)N2CCOCC2)ccc1N1CCCC1`, for which the “hERG current change (%, negative = inhibition) at 10uM” value amounted to -14.4%.
Turning to `CCc1ccc(S(=O)(=O)Nc2cc3c(cc2N2CCOCC2)n(C)c(=O)c(=O)n3C)cc1`, the “hERG current change (%, negative = inhibition) at 10uM” value is -32.1%.
Consider `Cc1ccc(OCCCCN2CCC(C)CC2)c(Br)c1.O=C(O)C(=O)O`, for which the “hERG current change (%, negative = inhibition) at 10uM” value was -63.1%.
As to `COc1cc(Cl)c(CN2CCCC(CO)(Cc3ccccc3F)C2)cc1OC` (stereo not drawn), the “hERG current change (%, negative = inhibition) at 10uM” value is reported as -20.1%.
For `O=C(N/N=C/c1ccccc1C(=O)O)c1ccncc1`, the “hERG current change (%, negative = inhibition) at 10uM” value is 18.3%.
The value for `COc1ccc(C(=O)C2CCCN(Cc3cnc(N4CCCC4)s3)C2)cc1OC` (stereo not drawn) was -44%.
Under `COC(=O)C(C)n1cnc2c(nnn2Cc2ccc(Cl)cc2)c1=O` (stereo not drawn) stands -16.4%; under `CC(=O)N1CCc2cc(S(=O)(=O)NC(Cc3ccccc3)C(=O)NCCN3CCCCC3C)ccc21` (stereo not drawn), 5.72%.
Take `Cc1cccc(N2CCc3c2nc2ccccc2c3N)c1.Cl`: the “hERG current change (%, negative = inhibition) at 10uM” value is given as -61.9%.
For `Cl.Nc1ccc(N2CCN(CCCCN3C(=O)C4CCCN4C3=O)CC2)cc1.O` (stereo not drawn), the “hERG current change (%, negative = inhibition) at 10uM” value is reported as -9.33%.
Take `CSc1ccc(/C=C(/NC(=O)c2ccccc2)C(=O)N2CCN(C)CC2)cc1`: the “hERG current change (%, negative = inhibition) at 10uM” value was -75.9%.
Regarding `N/C(=N\OS(=O)(=O)c1ccc2ccccc2c1)c1cccnc1`, the “hERG current change (%, negative = inhibition) at 10uM” value is reported as 5.24%.
For the compound `C/C(=N/OC(=O)c1c(-c2ccccc2Cl)noc1C)c1cnccn1`, the “hERG current change (%, negative = inhibition) at 10uM” value is reported as -7.04%.
`Cc1cccc(N/C=C/C(=C(C#N)C#N)N(C)C)c1`: the “hERG current change (%, negative = inhibition) at 10uM” value is reported as -24.5%.
Regarding `O=C(C1CCN(S(=O)(=O)c2ccc(Cl)cc2)CC1)N1CCCCCCC1`, the “hERG current change (%, negative = inhibition) at 10uM” value is recorded as -16.1%.
The value for `O=C(N/C(=C/c1ccc(Cl)cc1)c1nc2ccccc2[nH]1)c1ccco1` was 9.34%.
As to `COc1ccc(CCNC(=O)c2nnn(CC(=O)Nc3ccc(C)cc3C)c2N)cc1OC`, the “hERG current change (%, negative = inhibition) at 10uM” value came out at 13.8%.
Take `COc1ccc(NC(=O)CCSc2ccc3ccccc3n2)cc1`: the “hERG current change (%, negative = inhibition) at 10uM” value was -11.7%.
With `O=C(CSc1nc(-c2ccccc2)c(-c2ccccc2)o1)NC1CCS(=O)(=O)C1` (stereo not drawn), the “hERG current change (%, negative = inhibition) at 10uM” value was -27.1%.
`O=C(C1=C[C@@H](C2CCCCC2)C[C@@H](OCc2ccc(CO)cc2)O1)N1CCOCC1`: the “hERG current change (%, negative = inhibition) at 10uM” value is given as -23.9%.
For the compound `CCOc1ccc2c(c1)-c1c(ssc1=S)C(C)(C)N2C`, the “hERG current change (%, negative = inhibition) at 10uM” value is -3.7%.
`Cc1ccc(C2=CC(=O)C[C@H](c3ccc(Cl)cc3)C2)cc1`: the “hERG current change (%, negative = inhibition) at 10uM” value stood at 8.09%.
For the compound `COc1cc(/C=C2\C(=O)NN(c3ccccc3)C2=O)cc([N+](=O)[O-])c1O`, the “hERG current change (%, negative = inhibition) at 10uM” value is given as 22%.
Under `CCCCN(C(=O)COc1ccc(C)cc1OC)c1c(N)n(CCC)c(=O)[nH]c1=O` stands 4.7%.
Under `COc1ccccc1C(CC(=O)Nc1nccs1)c1ccco1` (stereo not drawn) stands 2.68%.
As for `Cc1nn(-c2ccccc2)c(Cl)c1/C=N/Nc1ccc(Cl)c(C(=O)O)c1`, the “hERG current change (%, negative = inhibition) at 10uM” value is 21.3%.
Turning to `CC1=CC(=C(C#N)c2nc3ccccc3s2)C=C(C)N1c1ccc(F)cc1F`, the “hERG current change (%, negative = inhibition) at 10uM” value is listed as 13.3%.
As to `O=C(CCCn1c(=O)c2ccccc2n(Cc2cccc(F)c2)c1=O)NC1CCN(Cc2ccccc2)CC1`, the “hERG current change (%, negative = inhibition) at 10uM” value is reported as -68.6%.
With `Cc1ccc(-c2cc(C(=O)N3CCN(c4ccc(F)cc4)CC3)c3ccccc3n2)o1`, the “hERG current change (%, negative = inhibition) at 10uM” value worked out at -35.7%.
Consider `COc1ccc(CNc2nc3ccccc3n2C(C)C)cc1`, for which the “hERG current change (%, negative = inhibition) at 10uM” value stood at -18.7%.
`O=C(CNC(=O)c1ccco1)Nc1ccc(OC(F)F)cc1`: the “hERG current change (%, negative = inhibition) at 10uM” value was 19.6%.
For `CCOC(=O)CN(C(=O)c1ccccc1[N+](=O)[O-])C(C)(C)C`, the “hERG current change (%, negative = inhibition) at 10uM” value is 9.73%.
As to `Cc1ccc(-n2c(-c3ccc(Br)cc3)c[n+]3c2CCc2ccc4cccnc4c2-3)cc1.[Br-]`, the “hERG current change (%, negative = inhibition) at 10uM” value is on record as -74.2%.
The value for `Cc1cc(C)c([C@@H]2C[C@H]3CN(C4CCCC4)C(=O)[C@]34CCCN24)c(-n2cccn2)c1` was -80.7%.
Turning to `Cc1cc(NC(=O)c2ccc(Br)c(S(=O)(=O)N3CCCC3)c2)no1`, the “hERG current change (%, negative = inhibition) at 10uM” value is 0.115%.
The value for `OCCC1CN(Cc2cccc(O)c2)CCN1CCc1ccccc1` (stereo not drawn) was -24.4%; that for `CCOc1ccc(NC(=O)CCSc2ccc(C)cc2)cc1` was 8.63%; that for `Cn1c(-c2cccc([N+](=O)[O-])c2)cnc1NCc1ccc(C#N)cc1.O=C(O)C(=O)O` was -75%.
For `Cc1cc(C(F)F)n2nc(C(=O)Nc3sc4c(c3C(N)=O)CCC4)nc2n1`, the “hERG current change (%, negative = inhibition) at 10uM” value was -60.9%.
With `Cc1nn2c(-c3cccc(NC(=O)c4ccco4)c3)nnc2c2ccccc12`, the “hERG current change (%, negative = inhibition) at 10uM” value came to -5.38%.
The value for `CCN(c1ccc2c(c1)OCO2)S(=O)(=O)c1cc(Br)cc2c1N(C(=O)C1CC1)CC2` was 8.05%; that for `CC(=O)Cn1c(N2CCC(Cc3ccccc3)CC2)nc2c1c(=O)[nH]c(=O)n2C` was 10.3%.
In the case of `CCOP(=O)(c1ccccc1)C1(O)CCCCC1` (stereo not drawn), the “hERG current change (%, negative = inhibition) at 10uM” value is -1.86%.
On to `CCCC(=O)c1ccc(N2CCCC2)c(F)c1`, for which the “hERG current change (%, negative = inhibition) at 10uM” value stood at 6.96%.
Take `Cc1cc(-c2n[nH]c(=S)n2/N=C/c2ccco2)n[nH]1`: the “hERG current change (%, negative = inhibition) at 10uM” value is given as 7.99%.

For the origin of these results see PMC4336329 (PLoS ONE, 2015).
